Data on 39 molecules can be found in PubChem BioAssay (NCI).

About 83,000 compounds went through this panel and 20% of them were active in at least one assay; those are over-represented in the sample as a whole.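 Note: values are percent growth. 100 is the growth of untreated cells, values between 100 and 0 indicate rising inhibition; between -100 and 0 indicates cell death.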 Calls of active or inactive are those of the source. The calls were made as follows: active = growth percent below 10; inactive = the rest.

In the assay the test system is MCF7 breast. As to the kind of experiment: NCI-60 one-dose screen, 48 h (100 = growth as untreated, 0 = no growth, -100 = all killed). Particulars: 10 µM unless noted.
Regarding `CCn1cc(C(=O)O)c(=O)c2cc(F)c(N3CCN(CC(=O)Nc4ccccc4)C(C)C3)c(F)c21` (centres undefined), the growth is 92.7% (inactive).

In the case of `c1cc(OCCN2CCCCC2)ccc1CNc1ccc2nc(CCC3CCCCC3)[nH]c2c1`, the growth is -3.08% (active). With `COC1C(O)CC(OC2CC(OC3CC(O[C@@H]4C(=O)c5c(cc6cc(OC7CC(OC8CC(O)C(O)C(C)O8)C(O)C(C)O7)c(C)c(O)c6c5O)CC4[C@H](OC)C(=O)C(C)=O)OC(C)C3O)OC(C)C2O)OC1C` (some centres undefined) the figure was 3.16% (active). For `Cc1ccc(OCCOCCOCCOc2ccc(C)n(O)c2=S)c(=S)n1O`, the growth is 20.3% (inactive). In the case of `Cn1cc(-c2csc(-c3cn(CCCN4CCOCC4)c4ccc(F)cc34)n2)c2cccnc21` it was 34.1% (inactive); in that of `O=C1c2cccnc2C(=O)c2c1c(C(=O)OCCc1ccccn1)c1ccccn21`, -56.8% (active); in that of `C#CCOc1cccc(Nc2ncnc3c2ncn3C2CCN(C(=O)CCl)C2)c1` (centres undefined), -50.9% (active). In the case of `O=C(Cn1nc(-c2cccc3ccccc23)ccc1=O)NCc1cccc(Cl)c1`, the growth is 20.1% [50 µM] (inactive). As for `CC1(C)CC[C@]23CC[C@]4(C)[C@H](CC[C@@H]5[C@@]6(C)C/C(=C/O)C(=O)C(C)(C)[C@@H]6CC[C@]54C)[C@H]2[C@H]1OC3`, the growth is 85.7% (inactive).

In the case of `Clc1ccc(-c2cc(-c3ccccc3)nc(N3CCN(CCCNc4ccnc5cc(Cl)ccc45)CC3)n2)cc1`, the growth was -18.5% (active). With `Nc1nc(C(=O)N/N=C/c2ccc(F)cc2)nn1-c1ccc(S(N)(=O)=O)cc1` the figure was 98.8% (inactive); with `CN(C)c1ccc(CNCCO)cc1`, 94% (inactive).

As for `Nc1c(Br)cc2c(c1Br)Cc1cc([N+](=O)[O-])ccc1-2`, the growth is 33.8% (inactive). Regarding `COC(=O)Cn1c2c(c3c(OC)cccc31)C(=O)c1ccccc1-2`, the growth is 85.9% (inactive). For `O=C(/C=C/c1ccccc1)c1ccc(-n2cc(CN3CCN(c4cc5c(cc4F)c(=O)c(C(=O)O)cn5C4CC4)CC3)nn2)cc1`, the growth was 58.2% (inactive). `Cc1cc2oc(/C=C/c3ccccc3)cc(=O)c2c(C)c1Cl`: the growth was 98% (inactive). Regarding `Cc1nc(N/N=C/c2cn(-c3ccccc3)nc2-c2cc3ccccc3oc2=O)sc1N=Nc1ccccc1`, the growth was 68.3% (inactive). As for `Oc1c(CN2CCC(N3CCOCC3)CC2)cc(Cc2cc(CN3CCC(N4CCOCC4)CC3)c(O)c3ncccc23)c2cccnc12`, the growth was 5.06% (active). With `N#Cc1nn(-c2cc(=O)[nH]c3ccc(Br)cc23)c(N)c1C#N` the figure was 104% (inactive); with `CCCCO[C@@H]1C=C2[C@H]3CC(C)(C)C(=O)C[C@]3(C(=O)O[C@@H]3O[C@H](CO[C@@H]4O[C@H](CO)[C@@H](OC5OC(C)C(O)C(O)C5O)[C@H](O)[C@H]4O)[C@@H](O)[C@H](O)[C@H]3O)CC[C@@]2(C)[C@]2(C)CC[C@H]3C(C)(C)C(=O)CC[C@]3(C)[C@@H]12` (some centres undefined), 55.5% (inactive). For `CC(=O)c1c(Nc2cccc(F)c2)[nH]c2c(Cl)cc(Cl)c(Cl)c2c1=O`, the growth is 2.73% (active). With `O=c1cc(CP(=O)(O)O)c2cc(O)c(-c3ccccc3)cc2o1` the figure was 96.9% (inactive); with `CC(=O)c1sc(-c2ccc(F)cc2)cc1O`, 94.5% (inactive). Take `CC(=O)c1ccc(-n2cc(CN3CCN(c4cc5c(cc4F)c(=O)c(C(=O)O)cn5C4CC4)CC3)nn2)cc1`: the growth was 72.9% (inactive). As for `COc1ccc(CN2C(=O)OC(C)(COC(C)=O)C2=O)cc1` (centres undefined), the growth is 96.3% (inactive). For `O=C1CCCC1[n+]1ccccc1` (centres undefined), the growth is 93% (inactive). In the case of `CN(C)CCC(=O)C1CC1`, the growth was 108% (inactive).

Turning to `Nc1ccc(-c2ccncc2)cc1NC(=O)N1CCCC1`, the growth was 87% (inactive).

`O=c1oc2c(cnc3ccccc32)cc1-c1cccc(Cl)c1`: the growth is 99.2% (inactive).

Consider `C/C(=C(\c1ccc(OCCN2CCCCCC2)cc1)c1ccc(OC(=O)c2ccccc2)cc1)c1ccc(Cl)cc1`, for which the growth is 14.5% (inactive).

Take `Nc1cccc(-c2ccc(COc3ccc(CC4SC(=O)NC4=O)cc3)cc2)c1` (centres undefined): the growth is 37.7% (inactive). Regarding `C=C(C)[C@@H]1CC[C@]2(COC3CCCCO3)CC[C@]3(C)[C@H](CC[C@@H]4[C@@]5(C)C=C(C=O)C(=O)C(C)(C)[C@@H]5CC[C@]43C)[C@@H]12` (some centres undefined), the growth was -58.4% (active).

On to `O=C1CCCCN1c1ccc(C2=NCCCN2)cc1`, for which the growth was 84.2% (inactive). With `Cc1cc(=O)oc2cc(Oc3nc(Br)cn4c(Br)cnc34)ccc12`, the growth is 22.2% (inactive).

As for `C=CN(C(=O)N1CCN(c2cc3c(cc2F)c(=O)c(C(=O)O)cn3C2CC2)CC1)c1nc(-c2ccc(Cl)cc2)cs1`, the growth is 51.3% (inactive). With `Cc1ccccc1N1CCN(C(=S)c2ccccc2)CC1`, the growth was 88.2% (inactive). Consider `COc1ccc(Cl)cc1Nc1nc(C(F)(F)F)ccc1C(=O)N/N=C/c1ccc([N+](=O)[O-])cc1`, for which the growth is -8.58% (active).

As to `O=C(Nc1nc(Cl)nc(Nc2ccc(N3CCOCC3=O)cc2)n1)c1ccc(Cl)s1`, the growth was 59.1% (inactive). With `COCCOC(C)C(/C=N/NC(N)=S)=N/NC(N)=S` (centres undefined) the figure was 19.2% (inactive).
